About 79,000 compounds went through this panel and 15% of them were active in at least one assay; those are over-represented in the sample as a whole. Active and inactive are the calls of the source. No stated cut-off is given here; in the data, active means growth inhibition above about 70%; inactive means the rest.
Tests used:
[1] = NCI Yeast Anticancer Drug Screen. Data for the rad50 strain (AID 155);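 further: 0% = growth of vehicle-only cultures of the same strain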; details: S. cerevisiae rad50 strain growth inhibition, stronger effect = higher value
Summary of the method: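 Vehicle-treated cultures provide the reference for the growth inhibition reported for compound-exposed, repair-deficient yeast.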

[2] = NCI Yeast Anticancer Drug Screen. Data for the mec2-1 strain (AID 157); details: S. cerevisiae mec2-1 strain, stronger effect = higher value
Summary of the method: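 Strain: mec2-1 (DNA repair/cell cycle alteration). Compound exposure, then growth measured; inhibition expressed relative to vehicle.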

[3] = NCI Yeast Anticancer Drug Screen. Data for the sgs1 mgt1 strain (AID 161);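 further: 0% = growth of cultures given vehicle only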; details: S. cerevisiae sgs1 mgt1 strain, stronger effect = higher value
Summary of the method: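 Mutant yeast exposed to compound; growth scored against vehicle-only wells.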

[4] = NCI Yeast Anticancer Drug Screen. Data for the cln2 rad14 strain (AID 165);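 further: 0% = growth equal to vehicle treated cultures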; details: S. cerevisiae cln2 rad14 strain, stronger effect = higher value
Summary of the method: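 Compounds are applied to the cln2 rad14 yeast strain, and growth is then compared with that of vehicle-treated cultures to give inhibition.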

[5] = NCI Yeast Anticancer Drug Screen. Data for the bub3 strain (AID 167); details: S. cerevisiae bub3 mutant strain, stronger effect = higher value
Summary of the method: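 Mutant yeast screening strain plus compound; vehicle-treated cultures serve as the 0% inhibition reference.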

[6] = NCI Yeast Anticancer Drug Screen. Data for the mlh1 rad18 strain (AID 175); details: S. cerevisiae mlh1 rad18 strain growth inhibition, stronger effect = higher value
Summary of the method: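 Read-out is yeast growth inhibition, calculated against vehicle-only controls. The compound was applied to a strain engineered with DNA damage repair alterations.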

[7] = at 5.0 µM (retest, dose inferred, filed as 0.5)
[8] = at 50.0 µM (retest, dose inferred, filed as 5.0)

Measured: growth inhibition

C/C(=N/NC(=S)Nc1ccccc1Cl)c1ccccn1
inactive: [1]; [7] -1% | [1]; [8] 19% | [2]; [7] -30% | [2]; [8] 11% | [2]; at 50.0 µM 50.1% | [3]; [7] -51% | [3]; [8] 22% | [4]; [7] 3% | [4]; [8] 5% | [5]; [7] -37% | [5]; [8] 17% | [5]; at 50.0 µM 56.2% | [6]; [7] -21% | [6]; [8] 20%
active: [1]; at 50.0 µM 70.4% | [3]; at 50.0 µM 81.3% | [4]; at 50.0 µM 78.3% | [6]; at 50.0 µM 77.2%

Cc1ccsc1/C=N/Nc1cc(C)c2cccc(C)c2n1
inactive: [1]; [7] 1% | [1]; [8] 47% | [1]; at 50.0 µM 48.5% | [2]; [7] -23% | [2]; [8] 21% | [2]; at 50.0 µM 30.3% | [3]; [7] -11% | [3]; [8] 24% | [3]; at 50.0 µM 48.4% | [4]; [7] 4% | [4]; [8] 38% | [4]; at 50.0 µM 33.8% | [5]; [7] -12% | [5]; [8] 63% | [5]; at 50.0 µM 15.4% | [6]; [7] -8% | [6]; [8] 57% | [6]; at 50.0 µM 63.2%

COC(=O)c1c(COC(=O)NC(C)C)c2n(c1C)CS(=O)(=O)C2
active: [1]; at 50.0 µM 97.3% | [2]; at 50.0 µM 98.5% | [3]; at 50.0 µM 98.4% | [4]; at 50.0 µM 98% | [5]; at 50.0 µM 97% | [6]; at 50.0 µM 97.7%
inactive: [1]; [7] -38% | [1]; [8] -8% | [2]; [7] 3% | [2]; [8] 5% | [3]; [7] -3% | [3]; [8] 31% | [4]; [7] -6% | [4]; [8] -20% | [5]; [7] -18% | [5]; [8] 3% | [6]; [7] -35% | [6]; [8] -32%

CCC[CH2][Sn]([CH2]CCC)([O]C(=O)c1cc(OC)c(OC)cc1OC)[O]C(=O)c1cc(OC)c(OC)cc1OC
active: [1]; [7] 88% | [1]; [8] 88% | [1]; at 50.0 µM 89.8% | [2]; [7] 90% | [2]; [8] 90% | [2]; at 50.0 µM 91.5% | [3]; [7] 87% | [3]; [8] 87% | [3]; at 50.0 µM 90.1% | [4]; [7] 79% | [4]; [8] 79% | [4]; at 50.0 µM 91.2% | [5]; [7] 85% | [5]; [8] 85% | [5]; at 50.0 µM 87.2% | [6]; [7] 84% | [6]; [8] 84% | [6]; at 50.0 µM 89.5%

CCc1ccccc1NC(=O)C(C#N)C1=C(Cl)C(=O)c2ccccc2C1=O (configuration not stated)
active: [1]; [8] 98% | [1]; at 50.0 µM 97.2% | [2]; [7] 71% | [2]; [8] 98% | [2]; at 50.0 µM 98.7% | [3]; [8] 98% | [3]; at 50.0 µM 97.3% | [4]; [8] 98% | [5]; [7] 94% | [5]; [8] 98% | [5]; at 50.0 µM 97.3% | [6]; [8] 97% | [6]; at 50.0 µM 98.1%
inactive: [1]; [7] 53% | [3]; [7] 51% | [4]; [7] 20% | [4]; at 50.0 µM 50.9% | [6]; [7] 44%

N#C/C(=C/c1ccccc1B(O)O)C(=O)O
active: [1]; at 50.0 µM 71.4%
inactive: [1]; [7] -151% | [1]; [8] -5% | [2]; [7] -49% | [2]; [8] -36% | [2]; at 50.0 µM 17% | [3]; [7] -61% | [3]; [8] -40% | [3]; at 50.0 µM 31.3% | [4]; [7] -62% | [4]; [8] -58% | [4]; at 50.0 µM 13.1% | [5]; [7] -77% | [5]; [8] -96% | [5]; at 50.0 µM -8.9% | [6]; [7] -140% | [6]; [8] -65% | [6]; at 50.0 µM 65.8%

Nc1ccc(-c2cccc(-c3ccccc3)c2)cc1
inactive: [1]; [7] -8% | [2]; [7] -11% | [3]; [7] -11% | [4]; [7] -40% | [5]; [7] -15% | [6]; [7] -27%
active: [1]; [8] 94% | [1]; at 50.0 µM 98% | [2]; [8] 94% | [2]; at 50.0 µM 97.7% | [3]; [8] 97% | [3]; at 50.0 µM 96.2% | [4]; [8] 96% | [4]; at 50.0 µM 98.7% | [5]; [8] 97% | [5]; at 50.0 µM 98.3% | [6]; [8] 97% | [6]; at 50.0 µM 97.6%

CC(C)Sc1nc(NC(=O)N(CCCl)N=O)cc(=O)[nH]1
active: [6]; [8] 74%
inactive: [1]; [7] -12% | [1]; [8] 26% | [1]; at 50.0 µM 13.8% | [2]; [7] -4% | [2]; [8] 9% | [2]; at 50.0 µM -2% | [3]; [7] -12% | [3]; [8] 23% | [3]; at 50.0 µM 20.4% | [4]; [7] 8% | [4]; [8] 12% | [4]; at 50.0 µM 5.7% | [5]; [7] -1% | [5]; [8] 7% | [5]; at 50.0 µM 13.2% | [6]; [7] 2% | [6]; at 50.0 µM 23.8%

O=Cc1nc2c3cccnc3ccc2n1Cc1ccccc1
inactive: [1]; [7] -4% | [1]; [8] 24% | [1]; at 50.0 µM 0.05% | [2]; [7] -17% | [2]; [8] 8% | [2]; at 50.0 µM -18.8% | [3]; [7] -17% | [3]; [8] 15% | [3]; at 50.0 µM 35.4% | [4]; [7] -2% | [4]; [8] 5% | [4]; at 50.0 µM 26.7% | [5]; [7] 0% | [5]; [8] 11% | [5]; at 50.0 µM 57.4% | [6]; [7] 8% | [6]; [8] 34% | [6]; at 50.0 µM 40.9%

From PubChem BioAssay (NCI)
